# PubChem BioAssay (Tox21)
# Several values for one entry are separate records, joined by “and”; a condition that tells them apart may be missing. Equal entries are not always repeated. Records with an inconclusive call do not appear. A call without a number means that no potency is given here. Unmarked numbers belong to inactive results. Activity calls are given as the source filed them. The call rests on the fitted dose curve.
# Test: Nuclear factor erythroid 2-related factor 2/antioxidant responsive element (Nrf2/ARE) small molecule agonists: luciferase reporter gene qHTS assay in human keratinocytes (AID 1919969); further: nearly all actives have a fitted effect of over 35% in size
# Conditions: KeratinoSens HaCaT ARE-luciferase, luminescence, 24 h; series mostly up to 92.4 µM
# Potency means the concentration at half of the fitted maximal effect.
Compound,Potency,"activity, positive = activation"
FC(F)(F)c1cccc(Cl)c1,inactive,–
CC(C)(C)c1cc(Cc2cc(C(C)(C)C)c(O)c(C(C)(C)C)c2)cc(C(C)(C)C)c1O,inactive,–
C=C(C)C(=O)OCCC(C)OC(=O)C(=C)C (centres undefined),inactive,–
CCOc1c(N2CCOCC2)cnn(C)c1=O,inactive,–
Cc1ccccc1C(=O)N1CC/C(=N\OS(=O)(=O)O)c2ccc(Cl)cc21,inactive,–
COc1cc(C(=S)N2CCOCC2)cc(OC)c1OC,inactive,–
CC(C)c1ccc2c(C(C)C)cc(C(C)C)c(S(=O)(=O)O)c2c1,inactive,–
CCC(C)(O)CCC=C(C)C (centres undefined),inactive,–
CN(C)CCCNCCC#N,inactive,–
CCCC(=O)OCC(COC(=O)CCC)OC(=O)CCC,inactive,–
CO[Si](OC)(OC)c1ccccc1,inactive,–
Oc1ccc(Sc2ccc(O)cc2)cc1,57.2 µM (active),–
Nc1ccc(N=Nc2ccccc2)c(N)n1,1.73 µM (active) and 2.73 µM (active) and 2.37 µM (active),–
CC(O)Cn1cnc2c1c(=O)n(C)c(=O)n2C (centres undefined),inactive,–
CCCCCCCCCCCC(=O)OC[C@@H](O)[C@H]1OC[C@H](OCCO)[C@H]1OCCO,23.7 µM (active),–
O=C1C(O)=C(O)C(=O)C(O)=C1O,inactive,–
COc1cc(/C=C/C(N)=O)cc(OC)c1OC,inactive,–

Compound,Potency,"activity, positive = activation"
N#CCc1cccc(C(F)(F)F)c1,68.6 µM (active),–
CC(=O)/C=C/c1ccco1,inactive,–
CCOC(=O)OC(=O)OCC,inactive,–
CC(O)C(CO)C(C)O (centres undefined),inactive,–
OC[C@H]1O[C@H](O[C@H]2O[C@H](CO)[C@@H](O)[C@H](O)[C@H]2O)[C@H](O)[C@@H](O)[C@@H]1O,inactive,–
COc1ccc(Br)c(C)c1,inactive,–
CC(=O)CCC(C)C,inactive,–
COc1ccccc1/C=C/C=O,54.5 µM (active),–
O=c1oc2c(O)c(O)cc3c(=O)oc4c(O)c(O)cc1c4c23,–,-10.8% [at 19 µM]
CC(C)NC(=O)c1ccccc1N,inactive,–
CNC1(C)C2CCC(C2)C1(C)C (centres undefined),inactive,–
COc1ccccc1C=O,inactive,–
CNC(=O)NC,inactive,–
CC1CC(=O)CC(C)(C)C1 (centres undefined),inactive,–
IC(I)I,inactive,–
CO[Si](CCCNCCC[Si](OC)(OC)OC)(OC)OC,inactive,–
CCCCNc1ccccc1,inactive,–
